Assay outcomes as filed in PubChem BioAssay.
Only a selection was taken, and hits are over-represented in it overall.
FXIIa inh mix = blocks human factor XIIa in pooled compound mixtures | P00748 | purified FXIIa, fluorogenic substrate | inhibition, % at 5 µM | actives 0.2% (n = 62,000);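 also: 0% = enzyme without compound and 100% = no enzyme blank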
HePTP inh = blocks human HePTP tyrosine phosphatase; actives 0.64% (n = 110,000); recombinant HePTP phosphatase activity, OD absorbance; inhibition, % at 20 µM; P35236; in the data active = inhibition above about 50%;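 also: plate controls were vehicle for no effect and reference inhibitor for full effect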
Target sequence (P35236 whole entry, looked up): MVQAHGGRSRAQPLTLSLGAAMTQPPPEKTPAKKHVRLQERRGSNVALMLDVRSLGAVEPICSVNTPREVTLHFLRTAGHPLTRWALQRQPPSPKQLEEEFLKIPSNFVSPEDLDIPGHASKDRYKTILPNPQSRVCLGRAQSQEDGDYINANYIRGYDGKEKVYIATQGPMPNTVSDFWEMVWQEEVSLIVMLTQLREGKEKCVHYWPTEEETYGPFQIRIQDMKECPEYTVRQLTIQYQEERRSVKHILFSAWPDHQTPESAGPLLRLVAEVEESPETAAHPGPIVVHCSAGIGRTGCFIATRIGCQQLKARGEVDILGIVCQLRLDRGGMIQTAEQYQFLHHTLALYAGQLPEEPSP
FXIa mix inh = factor XIa (human) inhibition, mixture screen; inhibition, % at 5 µM; P03951; purified FXIa, fluorogenic substrate, pooled mixtures; AID 680; actives 0.19% (n = 62,000);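 also: each value is inhibition by a whole ten-compound pool holding the compound; 0% = enzyme with no mixture and 100% = wells lacking enzyme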
D1 allo mod = D1 dopamine receptor (human) allosteric modulation | P21728 | HEK293 D1, CRE-luciferase, dopamine EC30 potentiation; actives deviate in either direction | B-score at 10 µM | actives 5.9% (n = 58,000);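 active = luminescence count or its row- and column-corrected plate score outside the 99.7% band of the plate's sample wells, on either side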
Calb biofilm kill = kills Candida albicans biofilms; C. albicans biofilm + clotrimazole, Alamar Blue; inhibition, % at 6 µM; actives 0.14% (n = 85,000); AID 834;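 active = inhibition above 20%; inactive = inhibition below 20%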;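 also: preformed 24 hr biofilms exposed to compound for 48 hr; 0% = biofilm without compound and 100% = blank killed by clotrimazole plus chlorhexidine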
TNAP act mid DEA = human TNAP activation, intermediate phosphate acceptor; purified TNAP, CDP-star luminescence, 100 mM DEA, 30 min; active compounds read high; scale: 0 levamisole-inhibited, 1 vehicle-only enzyme; activation factor at 20 µM; 64,000 tested, under 10 active;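 active = activation factor of at least 2 at 20 µM, relative to controls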
D1 mod confirm = D1 receptor (human) allosteric modulation, confirmed; HEK293 D1 CRE-luciferase, dopamine EC30 potentiation; active compounds read high; shares compounds with D1 allo mod; actives 88% (n = 2,200); AID 642; luminescence at 10 µM;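 active = luminescence in either of two replicates above the same-plate mean plus 3 SD of the low-dose dopamine control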
D1 no dopamine = activates D1 CRE-luciferase signal without dopamine present | shares compounds with D1 allo mod | HEK293 D1 CRE-luciferase, luminescence, no dopamine; active compounds read high | luminescence at 10 µM | actives 0.8% (n = 1,900) | AID 646; in the data active = luminescence above about 3900
Isoprot counter = isoproterenol response counter-screen activity for D1 modulators; shares compounds with D1 allo mod; HEK293 D1 CRE-luciferase, isoproterenol EC30 counter-screen; active compounds read high; luminescence at 10 µM; actives 63% (n = 2,200); AID 647;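 active = luminescence in either replicate above plate mean of wells with a partly effective reference agonist dose plus 3 SD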;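 also: isoproterenol raises cAMP through native beta-adrenoceptor Gs so signal bypasses D1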
* marks the source's active call; other numbers are inactive results; / = no result shown. Rule as the data show it, unless noted: active = inhibition above about 20% (passing the limit was not always enough); inactive = the rest.

SMILES | FXIIa inh mix | HePTP inh | FXIa mix inh | D1 allo mod | Calb biofilm kill | TNAP act mid DEA | D1 mod confirm | D1 no dopamine | Isoprot counter
CCOC(=O)CC(=O)CSc1nccc(N(C)C)c1C#N | / | 3 | / | / | / | / | / | / | /
N#CCSc1nnc(CNc2cccc(Cl)c2)o1 | 0 | 4 | 3 | 4* | 7 | 0.9 | 4760 | / | 2620
C=CCNc1nc(N)c(C(=O)c2ccc3c(c2)OCO3)s1 | 12 | -3 | 2 | 18* | 10 | 0.9 | 14852* | 1788 | 4416*
Cc1cc2c(OCC(O)CNC(C)(C)C)cccc2[nH]1 (stereo unspecified) | / | / | / | / | 5 | / | / | / | /
C=CCn1c(N)c(C(=O)OC(C)CC)c2nc3ccccc3nc21 (stereo unspecified) | 2 | 0 | -7 | 7.5* | 2 | 0.9 | 14864* | 1544 | 3132*
Cc1ccc(Cn2nnc3c(=O)[nH]c(C4CCCN(C(=O)Nc5ccc(F)cc5)C4)nc32)cc1 (stereo unspecified) | -1 | -1 | -29 | 2.1 | 3 | 0.9 | / | / | /
COc1ccc(/C=N/O)cc1COc1ccc(NC(C)=O)cc1 | -13 | 4 | -34 | 4.7* | 11 | 0.9 | 6740* | 1564 | 3584*
COc1ccc(N2Cc3cccc(C(=O)NC(C)CCc4ccco4)c3C2=O)cc1 (stereo unspecified) | 0 | 16 | 9 | 3.4* | -8 | 0.9 | 11280* | 1872 | 4192*
COc1ccc(-c2nnc(-c3cccnc3)o2)cc1OC | 3 | -4 | -1 | 4.1* | 9 | 0.8 | 8388* | / | 3268*
C=CCOc1ccc(/C=C2\C(=O)NC(=O)N(c3ccccc3)C2=O)cc1Br | / | -15 | / | / | / | / | / | / | /
C=CCc1cccc2cc(C(=O)Nc3cccc(C(=O)O)c3)c(=O)oc12 | / | 90* | / | / | / | / | / | / | /
COc1ccc(/C=C2\CCOC2=O)cc1 | / | -6 | / | / | 4 | / | / | / | /
CCc1nc(N)c(C#N)c(-c2ccncc2)c1C | 3 | 10 | -1 | 4.4* | 7 | 0.9 | 15468* | 1728 | 3044
O=C(CSc1nc2ccccc2s1)CSc1nc2ccccc2s1 | / | -4 | / | / | 2 | / | / | / | /
CCCn1cc(SCC(=O)NCc2ccco2)c2ccccc21 | 8 | 6 | 1 | -1.4 | -5 | 0.9 | / | / | /
C/C=C/Cn1c(SCc2ccc(C)cc2)nc2c1c(=O)[nH]c(=O)n2C | 10 | 4 | 3 | 12* | -5 | 0.9 | 26548* | 1688 | 6572*
Cc1ccc(-c2[nH]n3c(=O)c(C)c(C)nc3c2C)cc1 | / | 2 | / | / | / | / | / | / | /
COc1ccc(Cl)cc1C(=O)NCc1ccc2c(c1)OCO2 | / | -6 | / | / | / | / | / | / | /
CCOC(=O)c1c(-c2ccncc2)csc1N | 6 | 17 | 2 | 6.8* | 5 | 0.9 | 14984* | 1720 | 2936
Cc1cc(C(=O)Nc2ccc(S(=O)(=O)Nc3onc(C)c3C)cc2)c(C)o1 | 0 | 4 | -4 | 2.9* | 8 | 0.9 | 8272* | 1556 | 2872*
CCN(CC(=O)Nc1ccc2c(c1)OCCO2)C(=O)c1cccc(S(=O)(=O)N2CCOCC2)c1 | 5 | / | 1 | 3* | 1 | / | 5360 | / | 2436
Brc1ccc(-c2nnc3sc(CN4CCc5ccccc5C4)cn23)cc1 | -14 | -4 | 6 | 1.6 | 5 | 1 | / | / | /
Cn1c(=O)[nH]c(=O)c2c1nc(SCC(=O)O)n2CCc1ccccc1 | 3 | 3 | 1 | 0.97 | 5 | 0.9 | / | / | /
COc1ccc(-c2cc(C(=O)N/N=C(\C)c3ccc(N)cc3)[nH]n2)cc1 | / | 5 | / | / | / | / | / | / | /
O=C1CC(c2ccccc2)C(C(=O)O)N1 (stereo unspecified) | -17 | 2 | 3 | 15* | 10 | 1 | 4528 | / | 2596
SMILES | FXIIa inh mix | HePTP inh | FXIa mix inh | D1 allo mod | Calb biofilm kill | TNAP act mid DEA | D1 mod confirm | D1 no dopamine | Isoprot counter
COc1ccc(OC)c(NC(=O)CN(c2ccc(C)c(Cl)c2)S(C)(=O)=O)c1 | / | -1 | / | / | / | / | / | / | /
C#Cc1c(C)n(-c2ccccc2)c2c(=O)n(Cc3ccccc3)cnc12 | / | -17 | / | / | / | / | / | / | /
CNc1nc(OC)nc(N2CCOCC2)n1 | 14 | 2 | 12 | 6* | 3 | 1 | 19816* | 1956 | 4052*
Cc1nc2oc3c(NCC4CCCO4)ncnc3c2c2c1COC(C)(C)C2 (stereo unspecified) | 9 | -6 | 2 | 6.4* | / | 0.9 | 9548* | / | 2624
COc1ccccc1C1SCC(=O)N1c1ccc(Cl)c(Cl)c1 (stereo unspecified) | / | -3 | / | / | / | / | / | / | /
CN(C)c1ccc(C(CC(=O)O)NC(=O)c2ccc(Cl)cc2)cc1 (stereo unspecified) | 5 | 8 | 8 | 18* | -3 | 0.9 | 5248 | / | 2524
Cc1noc(C)c1CSc1nc2[nH]ncc2c(=O)n1-c1ccccc1 | / | / | / | 11* | / | / | 14168* | 1776 | 10060*
CCC(C)c1c(O)nc(SCC(=O)Nc2nc3ccccc3s2)[nH]c1=O (stereo unspecified) | / | 2 | / | / | / | / | / | / | /
Cc1ccc(/C(O)=C2\C(=O)C(=O)N(CCCC(=O)O)C2c2ccccc2)cc1 (stereo unspecified) | / | -10 | / | / | / | / | / | / | /
Cc1cc(-c2nnc3n2N=C(c2ccc(-c4ccccc4)cc2)CS3)n[nH]1 | 6 | / | 6 | -0.3 | 2 | 1 | / | / | /
